Results published in PubChem BioAssay AID903 (National Center for Advancing Translational Sciences (NCATS), 2007).
Hit rate of the full screen: of about 55,000 compounds, about 340 (0.62%) were called active. About 3% were inconclusive and are not listed. The entries come from a sample that favours actives as a whole. Values without a mark were called inactive. Calls come from the whole dose curve; as a rule, active = well fitted cell-killing curve with a large enough effect; inconclusive = small, poorly fitted or top-dose-only effect; inactive = no such curve, though single readings can be large or run the other way.

experiment: qHTS Screen for Compounds that Selectively Target Cancer Cells with p53 Mutations: Cytotoxicity of p53 Null Cells at the Permissive Temperature; conditions: H1299-neo p53 null cells, ATP luminescence, 24 h, 32C; series mostly up to 46.1 µM; activity change, negative = cytotoxicity: at the top concentration; note: nearly all actives have a fitted effect of over 55% in size;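 for activity change, negative = cytotoxicity: 0% = DMSO only and -100% = full killing by 100 µM tamoxifen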
Description: NIH Chemical Genomics Center [NCGC] NIH Molecular Libraries Screening Centers Network [MLSCN] MLSCN Grant: 1 X01 MH079844-01 Assay Submitter (PI): Dr. SUN, YI, University of Michigan NCGC Assay Overview: Synthetic Lethal Screen for Compounds to Kill Cancer Cells with p53 Mutation. Tumor suppressor gene p53 serves as a major cellular barrier against tumorigenesis. […] The goal of this screening is to identify small molecule probes that selectively kill cancer cells with mutations in p53. This screening was carried out using two lines of H1299 lung cancer cells. The H1299-p53 A138V line express a temperature sensitive p53 mutant (p53ts) in which the mutant p53 protein (A138V) is in the mutant confirmation when grown at 39C (the nonpermissive temperature) and in the wild type conformation when grown at 32C (the permissive temperature). A H1299-neo line (p53 null) grown at both 39C and 32C were used as counter-screens to filter out false positive associated with temperature shifting. The small molecular compounds that selectively target mutant p53-containing cancer cells were selected as candidate probes for further study. A cytotoxicity assay based on the measurement of ATP contents in cells was used in this screen. Concentration-responses of all the compounds in the library collection were determined in qHTS using the cell lines and temperature conditions as above.
NCGC Assay Protocol Summary: Both the H1299-p53A138V and H1299-neo cell lines were provided by Dr.Yi Sun, a PI at the University Michigan. The cells were maintained and cultured at 37C. The resuspended frozen cells were used to plate the cells in the 1536-well assay plates at a density of 600 cells per well in 5 ul medium. The assay plates with the cells were incubated at 37C for 16 to 30 hours before the experiments. The library compounds in DMSO solution were added to the cells in assay plates and incubated 24 hours at 39C (for mutant p53 conformation) or 32C (for normal p53 conformation as control). An ATP_lite assay kit (PerkinElmer) was used to determine the cell viability. Tomaxifen (100uM) was used as the positive control for cell killing. Data were normalized to the controls for basal activity (DMSO only) and 100% killing (100uM tamoxifen). AC50 values were determined from concentration-response data modeled with the standard Hill equation. P53 assay protocol: 1. Reagent; 5 uL H1299-p53A138V or H1299-neo cell cells/well 2. Time; overnight; 37C incubation 3. Compounds; 23 nL; 5.9 nM to 46 uM 4. Controls; 23 nL; Tamoxifen 100 uM 5. Time; 24 hr; 32C incubation 6. Reagent; 3 uL; ATP_Lite reagent 7. Time; 20 min; Room Temperature 8. Detection; Luminescence; Viewlux plate reader Keywords: p53, synthetic lethal, cancer, cell viability, cytotoxicity, H1299 cell line, luminescence, MLSMR, MLSCN, NIH Roadmap, qHTS, NCGC
Potency is the fitted concentration of half-maximal effect.

Structure (SMILES)	activity change, negative = cytotoxicity [%]	Potency
Cn1c(=O)cc(OCC(=O)N2CCN(c3ccccc3F)CC2)c2ccccc21	-5.26	
O=c1c2cccnc2n(Cc2cccc(F)c2)c(=O)n1Cc1ccccc1Cl	-7.53	
COc1ccccc1Nc1c2c(nc3ccc(NC(=O)/C=C/c4cc(OC)c(OC)c(OC)c4)cc13)CCCC2		15.8 µM (active)
Cc1ccc(-n2nnnc2CNC(=O)c2ccccc2C)cc1C	9.36	
CCCc1nn2c(=O)cc(COC(=O)c3ccc(NC(=O)C(C)Oc4ccccc4)cc3)nc2s1 (centres undefined)	-6.2	
Cc1cc(SCC(=O)NCCN2C(=O)CSC2=O)nc2ccccc12	-4.2	
CCCCC1N2CC3([N+](=O)[O-])CN1CC([N+](=O)[O-])(C2)C3(C)C (centres undefined)	-16.9	
O=C(CSc1nc2ccccc2[nH]1)Nc1nc(-c2ccccc2)c(-c2ccccc2)o1	36	
CCOC(=O)c1c(/N=C/c2cc(C)ccc2O)sc2c1CCC2	6.17	
CCC(C)NC(=O)c1ccccc1NC(=O)c1ccccc1N(C)S(C)(=O)=O (centres undefined)	7.32	
CCCCOc1ccc(CN2C(=O)C(=O)c3cc(Br)cc(C)c32)cc1OC		35.5 µM (active)
CCOC(=O)CSc1nc2ccc(C)cc2[nH]1	-2.59	
O=C(Nc1ccc(Br)cc1)c1cc2nc(-c3ccccc3)cc(-c3ccccc3)n2n1	1.89	
COc1ccc(NC(=O)CSc2nc3ncccc3[nH]2)c(OC)c1	-12.6	
Brc1ccc(-c2noc(-c3ccccc3)n2)o1	-13.7	
CN(C)c1ccc(NC(=O)CSc2nc(-c3ccco3)cc(C(F)(F)F)n2)cc1	10.9	
COC(=O)c1cnn(-c2ccc(C(=O)Nc3ccc(OC(F)(F)F)cc3)cc2)c1N	-7.31	
CCCOc1ccc(C2c3c(-c4ccccc4O)n[nH]c3C(=O)N2Cc2cccnc2)cc1 (centres undefined)	38.5	
Cc1cccc2c(=O)cc(CSc3ccccc3NC(=O)C(C)C)[nH]c12	-4.09	
Cc1cc(C)cc(OC(C)C(=O)Nc2nc3c(s2)CCCC3)c1 (centres undefined)	7.37	
Cc1ccc(C)c(N2CCN(C(=O)C3CCC(CNS(=O)(=O)c4cccs4)CC3)CC2)c1 (centres undefined)	41.1	
COc1ccc(OC)c(NC(=O)Cn2c(=O)n(Cc3ccccc3)c(=O)c3ccccc32)c1	5.5	
Cc1ccccc1Nc1nn2c(=O)c3ccc(C(=O)NCCc4ccc(Cl)cc4)cc3nc2s1	-15.5	
c1ccc(-c2noc(-c3cccs3)n2)nc1		10 µM (active)
Cc1c(NC(=O)Cc2ccccc2)cccc1-c1nc2cccnc2s1	2.04	

Structure (SMILES)	activity change, negative = cytotoxicity [%]	Potency
CC1CCc2noc(NC(=O)c3ccc([N+](=O)[O-])cc3)c2C1 (centres undefined)	-0.123	
COc1ccc(N2CCN(c3cc(C)nc4nncn34)CC2)cc1	0.606	
CN(C)CCCNC(=S)NCc1ccc(Cl)cc1	-7.09	
Cn1nnc2c(N3CCN(c4ccccc4)CC3)ncnc21	2.99	
COc1ccc(-c2nc(SCC(=O)N3CCCCC3C)n[nH]2)cc1 (centres undefined)	-7.2	
COc1cccc(CNC(=O)c2ccc3c(c2)N(Cc2ccc(C(F)(F)F)cc2)C(=O)c2ccccc2S3)c1OC	17.9	
CC(=O)c1ccc(NC(=O)Nc2ccc([N+](=O)[O-])cc2C)cc1	-16.8	
Cc1ccc(C(=O)Nc2ccc3[nH]c(=O)c(=O)[nH]c3c2)cc1	-11.2	
COc1ccc2c(c1)Cc1sc(NC(=O)c3ccccc3Br)nc1-2	-29.5	
COc1cccc(C(=O)NCC(=O)OCc2cc(=O)n3ccsc3n2)c1	-11.1	
COc1ccccc1N1CCN(c2ccc(=O)n(CC(=O)NCc3ccc(OC(C)C)cc3)n2)CC1	-1.62	
CCCS(=O)(=O)Nc1cccc(-c2cn3ccsc3n2)c1	-16.5	
O=C(Cn1cnc2c(oc3ccccc32)c1=O)Nc1ccc(OC(F)(F)F)cc1	-6.42	
COc1ccc2oc(=O)c(-c3cn4c(n3)sc3cc(OC)ccc34)cc2c1	-2.92	
CCC(CC)c1nn2cc(-c3ccccc3)nc2s1		6.31 µM (active)
Cc1cc(C)cc(NC(=O)Cc2csc(C)n2)c1	-5.68	
CCCn1c(=N)c(C(=O)NCc2ccccc2)cc2c(=O)n3cccc(C)c3nc21	11	
CCCN(CCC)c1c([N+](=O)[O-])c(=O)oc2ccccc12	3.8	
O=S(=O)(c1ccc(Br)cc1)c1nnn2c1nc(NC1CCCCCC1)c1sccc12	2.98	
O=C(NCc1ccccc1)C(=O)NCC(c1ccco1)S(=O)(=O)c1ccc(Cl)cc1 (centres undefined)	7.23	
CN(C(=O)CSc1nc2ccccc2n1Cc1ccccc1C#N)c1ccccc1	2.24	
O=C(Nc1ccc(OC(F)(F)F)cc1)C1CCCN(S(=O)(=O)c2ccc(Br)s2)C1 (centres undefined)	1.93	
Cc1cc(-c2ccc(C)c(S(=O)(=O)N3c4ccccc4CC3C)c2)on1 (centres undefined)	13.3	
Cc1ccc(CN2CCC(CNC(=O)c3cnn(-c4ccccc4Cl)c3C3CCN(C(=O)OC(C)(C)C)CC3)CC2)cc1	15.7	
